Bfl-1 A1 inh: inhibitors of the anti-apoptotic protein A1, read as caspase activation; MEF A1-2A-BIM cells, Caspase-Glo 3/7 luminescence, 3 h; percent of clofoctol response, vehicle zero; caspase activation, % (no concentration beside the values); hit rate 0.066% among 330,000;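 active means over half of replicate activation scores above 10%, or exactly half above 10 with the replicate mean above 10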
Beta cell apopt: beta cell apoptosis inhibition. protection from apoptosis, % (test concentration not listed). AID 435005. INS-1E cytokine-induced death, ATP luminescence, 48 h; percent of positive-control rescue, neutral wells zero. hit rate 0.8% among 300,000;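 active means Every replicate reaches about 75%, or at least half do and their mean reaches it too, limit read from the data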;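 further: higher means more ATP so stronger rescue from cytokine killing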
NTR1 agonist: agonists of human neurotensin receptor NTR1. hit rate 0.17% among 330,000. NTR1-U2OS beta-arrestin-GFP spot imaging, agonist mode. P30989. activation, % at 20 µM;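 active means activation at or above 40% of the spot to cytoplasm intensity ratio, with at least 20 cells analyzed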
Jurkat NFkB inh: lowers PMA/ionomycin-induced NF-kB signal in Jurkat cells | PMA/ionomycin-induced NF-kB luciferase reporter, luminescence | hit rate 0.53% among 330,000 | AID 435003 | inhibition, % at 4 µM; in the data active means inhibition above about 50%
Mdm2 MdmX PPI: inhibitors of human Mdm2/MdmX interaction; O15151+Q00987; SaOS-2 split-luciferase Mdm2/MdmX complementation, luminescence; inhibition, % at 8 µM; hit rate 3% among 330,000;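 active means inhibition of at least 50% at 8 µM in the primary screen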
Target sequence (O15151 whole entry, looked up): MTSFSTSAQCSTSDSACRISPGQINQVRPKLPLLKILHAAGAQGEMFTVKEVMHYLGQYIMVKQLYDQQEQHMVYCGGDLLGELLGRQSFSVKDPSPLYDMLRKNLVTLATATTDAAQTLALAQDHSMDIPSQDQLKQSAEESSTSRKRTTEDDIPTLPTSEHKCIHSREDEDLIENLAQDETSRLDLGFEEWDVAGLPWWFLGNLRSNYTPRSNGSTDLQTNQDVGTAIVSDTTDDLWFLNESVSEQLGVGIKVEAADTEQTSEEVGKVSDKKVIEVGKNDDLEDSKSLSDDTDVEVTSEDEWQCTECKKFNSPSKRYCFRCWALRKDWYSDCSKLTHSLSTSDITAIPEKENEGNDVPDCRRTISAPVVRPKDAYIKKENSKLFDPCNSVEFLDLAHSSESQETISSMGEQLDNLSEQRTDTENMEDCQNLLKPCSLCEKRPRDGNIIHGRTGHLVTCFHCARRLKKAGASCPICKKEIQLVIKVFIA
Target sequence (Q00987 whole entry, looked up): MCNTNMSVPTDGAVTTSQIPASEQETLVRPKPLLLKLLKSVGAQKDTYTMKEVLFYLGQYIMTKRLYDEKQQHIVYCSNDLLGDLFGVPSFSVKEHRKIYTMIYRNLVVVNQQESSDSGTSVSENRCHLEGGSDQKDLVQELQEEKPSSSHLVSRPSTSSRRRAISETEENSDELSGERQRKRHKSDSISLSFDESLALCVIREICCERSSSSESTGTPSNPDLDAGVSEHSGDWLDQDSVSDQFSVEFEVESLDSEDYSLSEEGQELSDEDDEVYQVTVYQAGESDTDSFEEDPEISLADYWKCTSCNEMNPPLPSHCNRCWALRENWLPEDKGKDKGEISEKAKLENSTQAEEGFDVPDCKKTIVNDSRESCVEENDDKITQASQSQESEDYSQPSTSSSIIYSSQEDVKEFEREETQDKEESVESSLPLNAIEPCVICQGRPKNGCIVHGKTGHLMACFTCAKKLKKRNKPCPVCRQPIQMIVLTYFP
697 NFkB inh: lowers PMA/ionomycin-induced NF-kB signal in 697 B cells; 697 B-cell NF-kB luciferase reporter, 16 h; inhibition, % at 4 µM; hit rate 0.33% among 330,000; AID 435022; in the data active means inhibition above about 35%
697 NFkB conf: inhibitors of the PMA/ionomycin-induced NF-kB reporter in 697 B cells, retest | shares compounds with 697 NFkB inh | 697 B-cell NF-kB luciferase, 16 h | inhibition, % at 4 µM | hit rate 35% among 2,000 | AID 449746; in the data active means inhibition mostly above about 28%, no sharp cut-off; inactive means mostly below about 22%
A number is an active result; - = inactive; . = no result given. Hits are enriched below; roughly 3.8% of the tested compounds scored in any of these assays.

SMILES | Bfl-1 A1 inh | Beta cell apopt | NTR1 agonist | Jurkat NFkB inh | Mdm2 MdmX PPI | 697 NFkB inh | 697 NFkB conf
COc1ccc(C(=O)Nc2ccc(NC(=O)CSc3nnc(-c4ccncc4)n3C)cc2)cc1 | - | - | - | - | - | 38.0 | -
CC(C)c1c(C(=O)N/N=C/c2ccc(OCc3ccccc3)cc2)nnn1-c1nonc1N | - | - | - | - | - | - | .
Cc1ccc(-c2cc(C(=O)NCCCN3CCOCC3)no2)cc1 | - | - | - | - | - | 87 | 85
O=C(NCc1nnnn1-c1ccc(F)c(F)c1)C(=O)c1c[nH]c2ccccc12 | - | - | - | - | - | - | .
CCC(C)[C@H](NC(=O)[C@@H]1Cc2ccccc2CN1)C(=O)Nc1ccc2c(c1)OCO2 (stereo not given in full) | - | - | - | - | - | - | .
Cc1cccc(/C=N/NC(=O)c2cc(Br)ccc2O)n1 | - | - | - | - | - | - | .
CCC(C(=O)Nc1c(C)cc(C)cc1C)N1CCCCCC1 (stereo not given) | - | - | - | - | - | - | .
O=C(CCCN1C(=O)/C(=C/c2ccccc2Cl)SC1=S)NNC(=O)c1ccc(Cl)cc1 | - | - | - | - | - | 60.8 | 52.1
CCOc1ccc2[nH]c3c(N4CCN(c5ccccn5)CC4)ncnc3c2c1 | - | - | - | - | - | 45 | -
COc1ccc(COC(=O)CCc2c[nH]c3ccccc23)cc1F | - | - | - | - | - | - | .
N/C(=N\OC(=O)c1ccc(Cl)cc1)c1ccc(Cl)cc1 | - | - | - | - | - | - | .
O=C(Nc1cccc2ncccc12)c1ccco1 | - | - | - | - | - | - | .
Cc1cc2c(=O)n(Cc3ccco3)c(SCC(=O)NCc3ccco3)nc2s1 | - | - | - | - | - | - | .
O=[N+]([O-])c1ccc(N2CCN(CCOc3nonc3-c3ccccc3)CC2)c(Cl)c1 | - | 119 | - | - | - | - | .
C/C(=N\Nc1ccc(Cl)c(C(=O)O)c1)c1ccc(Br)s1 | - | - | - | - | - | - | .
COc1ccc(NS(=O)(=O)c2cc(NC(=O)c3nn(C)c(=O)c4ccccc34)ccc2OC)cc1 | - | - | - | - | - | 37.4 | -
CCC(=O)Nc1ccc2c(c1)C(=O)N(C)C2=O | - | - | - | - | - | - | .
COc1cc(-c2cc(=O)c3c(O)c(OC)c(OC)c(OC)c3o2)cc(OC)c1OC | - | . | - | - | - | 39 | 38
Cc1ccc(C(=O)NNC(=O)CCCN2C(=O)/C(=C/c3ccccc3Cl)SC2=S)cc1 | - | - | - | - | - | 44.1 | 40.8
Cn1c(SCC(=O)Nc2ccc(NC(=O)c3ccccc3)cc2)nnc1-c1ccncc1 | - | - | - | - | - | - | .
CCOC(=O)c1cc2c(ccn2C)n1CC(=O)N(Cc1ccccc1)c1ccc(F)cc1 | - | - | - | - | - | - | .
CCc1ccc(NC(=O)c2sc3nc(C)nc(N4CCN(c5ccccn5)CC4)c3c2C)cc1 | - | - | - | - | - | - | .
CN(C)c1ccc(-c2nc3cc(N)ccc3o2)cc1 | - | - | - | - | - | - | -
O=C(CSc1nnc(CNC(=O)c2cccs2)o1)Nc1cccc(Cl)c1 | - | - | - | - | - | - | .
CCN1CCN(Cc2nc3c(c(=O)[nH]c(=O)n3C)n2Cc2ccccc2Cl)CC1 | - | - | - | - | - | - | .
SMILES | Bfl-1 A1 inh | Beta cell apopt | NTR1 agonist | Jurkat NFkB inh | Mdm2 MdmX PPI | 697 NFkB inh | 697 NFkB conf
CC(COc1ccccc1Cc1ccccc1)N1CCCCC1 (stereo not given) | - | . | - | - | - | - | .
O=C(Nc1cccc(C(F)(F)F)c1)c1cc(-c2ccco2)on1 | - | - | - | - | - | - | .
C[C@@H](CN1C2=NC[C@H](Cc3ccccc3)N2C[C@H]1Cc1ccc(O)cc1)NC(=O)CCC1CCCCC1 | - | - | - | - | - | - | .
CCCc1cc(=O)[nH]c(SCC(=O)NC2(C#N)CCCCC2)n1 | - | - | - | - | - | - | .
C/C(=N\N=C1\NC(=O)C(CC(=O)Nc2ccccc2F)S1)C1CCCCC1 (stereo not given) | - | - | - | - | - | - | .
C=CC[C@H](CC(=O)N(CCO)Cc1ccccc1)C(=O)N[C@H](COC(=O)[C@@H](CC=C)CC(=O)OC(C)(C)C)Cc1c[nH]c2ccccc12 | - | - | - | - | - | - | .
Cn1c2ccccc2c2c(C(=O)N3CCN(c4ccccc4)CC3)cn(C3CCCC3)c(=O)c21 | - | - | - | - | - | - | .
CCc1ccc(-c2cc(C)no2)cc1S(=O)(=O)N1CCC(C)CC1 | - | - | - | - | - | - | .
Cc1cc(N2CCOCC2)nc(NCc2ccccc2)n1 | - | - | - | - | - | - | .
CCN(CC)C(=O)c1cccc(NC(=O)c2cc(-c3ccccn3)nc3ccccc23)c1 | - | - | - | - | - | - | .
COc1ccc(/C=N/NC(=O)c2ccc(N3CCCC3=O)cc2)cc1 | - | - | - | - | - | - | .
COc1ccc(-c2ccc(OC)c([C@H]3[C@H]4C=CC[C@@H](C)[C@@H]4C(=O)N3Cc3ccccc3)c2)cc1C | - | - | - | - | - | 41.6 | 51.0
Cc1ccc(C)c(S(=O)(=O)N2CCN(C(=O)Cn3c(C(F)(F)F)nc4ccccc43)CC2)c1 | - | - | - | - | - | 37 | -
O=C(CCC(=O)N(CC(=O)NC1CCCCC1)c1ccc(F)cc1)Nc1ccccn1 | - | - | - | - | - | - | .
O=C(OCC(O)CO)c1ccccc1Nc1ccnc2cc(Cl)ccc12 (stereo not given) | - | - | - | - | - | 41 | -
Oc1ccc(Oc2ccc3c(C(F)(F)F)cc(C(F)(F)F)nc3n2)cc1 | - | - | - | - | - | 46.1 | -
Clc1ccc(NC2=NCCCCC2)cc1 | - | - | - | - | - | 36.0 | -
COc1ccc(Cl)cc1NC(=O)CCN1CCN(c2ccccc2C)CC1 | - | - | - | - | - | - | .
Cc1ccc(/C(O)=C2\C(=O)C(=O)N(C)C2c2ccc(F)cc2)cc1 (stereo not given) | - | - | - | - | - | - | .
O=c1cccc2n1Cc1cc3ccccc3nc1-2 | - | - | - | - | - | - | .
CCOc1ccc(-c2c[n+]3c(n2-c2ccccc2)CCCCC3)cc1 | - | 97.8 | - | - | - | 59.8 | 53.8
Cc1ccccc1C(=O)Nc1c(C(=O)N(CCN(C)C)Cc2ccco2)oc2ccccc12 | - | - | - | - | - | - | .
CCOc1ccc(S(=O)(=O)N(CC)CC(=O)NCc2ccco2)cc1C | - | - | - | - | - | - | .
Cc1c([N+](=O)[O-])cnc(Sc2ccccc2)c1[N+](=O)[O-] | - | - | - | - | - | - | .
Cc1cc2c(C)c(C)c(=O)[nH]c2cc1N | - | - | - | - | - | 36 | -
COc1ccc(C(=O)Nc2ccccc2C(=O)NCc2ccco2)cc1OC | - | - | - | - | - | 37 | 31
